A selection: hits, their analogues and other compounds. The true share with any hit is near 12%.
Pf growth 48h: inhibits P. falciparum growth in the first generation, 48 h. P. falciparum luciferase growth in erythrocytes, 48 h. Potency, µM (series often up to 28.7 µM), for the others: top-dose activity change, negative = inhibition, most hits filed as inhibitors. 310,000 compounds, 5.9% hits. AID 504832; also: % is scaled to controls: 0 for no effect and ±100 for the full control effect
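Read-out is firefly luciferase luminescence from an integrated reporter in P. falciparum, so falling signal marks reduced parasite growth. Infected erythrocytes were at 2% hematocrit and 0.1% parasitemia (final) in Albumax-supplemented RPMI 1640.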
AmpC inh no detg: inhibitors of E. coli AmpC beta-lactamase without detergent. P00811. AmpC nitrocefin hydrolysis, absorbance 480 nm, 0.0001% Triton. 330,000 compounds, 0.52% hits. Potency, µM (series often up to 57.1 µM), for inactives: at the top dose activity change, negative = inhibition, usual class: inhibitors;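 also: plate controls were no compound for no effect and no enzyme for full effect; nearly all actives have a fitted effect of over 20% in size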
Target sequence (P00811 whole entry, looked up): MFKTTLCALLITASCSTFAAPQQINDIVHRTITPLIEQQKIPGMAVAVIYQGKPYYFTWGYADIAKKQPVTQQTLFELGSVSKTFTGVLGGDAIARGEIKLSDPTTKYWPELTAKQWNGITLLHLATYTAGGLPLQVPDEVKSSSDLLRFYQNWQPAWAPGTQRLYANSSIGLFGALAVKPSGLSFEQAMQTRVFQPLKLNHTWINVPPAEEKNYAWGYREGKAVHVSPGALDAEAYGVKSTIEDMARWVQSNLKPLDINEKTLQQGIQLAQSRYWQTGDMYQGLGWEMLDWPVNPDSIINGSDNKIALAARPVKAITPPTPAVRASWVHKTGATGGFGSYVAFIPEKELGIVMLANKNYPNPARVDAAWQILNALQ
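AmpC (5.3 nM in the dispensed reagent) in 20 mM phosphate pH 7.0 with 0.01% (detergent screen) or 0.0001% Triton X-100 was preincubated with compounds for 15 min at room temperature. Nitrocefin was then added from an 800 uM solution, and hydrolysis was followed at 480 nm.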
SARS PLP yeast: SARS-CoV PLP inhibition in yeast; S. cerevisiae expressing SARS-CoV PLpro, growth rescue; Potency, µM (top dose mostly 32.9 µM), without a hit: at the top dose activity, positive = growth rescue, actives largely listed as activators; 330,000 compounds, 0.19% hits; calls by dose curve; also: 0% is about no effect; nearly all actives have a fitted effect of over 55% in size
AmpC inh detg: inhibitors of E. coli AmpC beta-lactamase with detergent; P00811; AID 485294; 370,000 compounds, 0.041% hits; Potency, µM (highest dose often 114 µM), without a hit: at the top dose activity change, negative = inhibition, hits mostly inhibitors; AmpC hydrolysis of nitrocefin, absorbance 480 nm, 0.01% Triton;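 also: 0% = no-compound wells and -100% = no-enzyme wells; nearly all actives have a fitted effect of over 25% in size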
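AmpC (5.3 nM in the dispensed reagent) in 20 mM phosphate pH 7.0 with 0.01% (detergent screen) or 0.0001% Triton X-100 was preincubated with compounds for 15 min at room temperature. Nitrocefin was then added from an 800 uM solution, and hydrolysis was followed at 480 nm.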
Sm TGR inh: inhibitors of Schistosoma mansoni thioredoxin glutathione reductase; Q962Y6; 360,000 compounds, 3% hits; AID 485364; Potency, µM (series often up to 114 µM), for the others: at the highest dose activity change, negative = inhibition, usual class: inhibitors; purified TGR, DTNB reduction, TNB absorbance 405 nm; also: % is scaled to controls: 0 for no effect and ±100 for the full control effect; nearly all actives have a fitted effect of over 60% in size
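First, TGR (20 nM dispensed) and NADPH were mixed with compound. Second, a 15 min room-temperature incubation followed. Third, further NADPH and then DTNB were added to start the reaction. Finally, TNB absorbance was monitored kinetically.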
Pf growth 96h: P. falciparum growth inhibition at 96 hour, primary screen for plastid delayed-death inhibitors; P. falciparum luciferase reporter growth, 96 h; Potency, µM (highest dose often 28.7 µM), inactives show at the top dose activity change, negative = inhibition, actives largely listed as inhibitors; 320,000 compounds, 6.9% hits; AID 504834; also: % is scaled to controls: 0 for no effect and ±100 for the full control effect
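P. falciparum expressing integrated firefly luciferase, in erythrocytes at 2% hematocrit, 0.05% parasitemia, incubated with compounds 96 h at 37 C, 5% CO2. Growth inhibition read as loss of luminescence; two-generation exposure targets delayed-death apicoplast inhibitors.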
* hit, by the source's call; ? = inconclusive; · = no result shown; [ ] = remark or other dose. Unless noted, calls follow the shape of the dose curve; as a rule, active = well fitted curve in the direction sought with a large enough effect; inconclusive = small, poorly fitted or top-dose-only effect, or another doubt; inactive = no such curve, though single readings can be large; an effect the other way counts as inactive or inconclusive. Potency is read from the fitted curve at half-maximal effect.

SMILES | Pf growth 48h | AmpC inh no detg | SARS PLP yeast | AmpC inh detg | Sm TGR inh | Pf growth 96h
CCCC1S/C(=N/N=C/c2ccc(C)cc2)N(Cc2ccc(OC)cc2)C1=O (centres undefined) | 4.15µM* | -18.3% | 2.1% | 2.3% | 16.2% | 10.4µM*
CN(Cc1ccc(F)cc1)S(=O)(=O)c1nnc(NC(=O)c2ccccc2Cl)s1 | · | · | · | 10.8% | 1.0% | ·
COc1ccc(C)cc1N(C(=O)COc1ccccc1)c1nc2ccccc2s1 | 10.4µM* | -8.7% | 4.4% | -5.7% | 3.5% | ?
CC1CC(c2ccccc2)n2nc(NC(=O)c3ccco3)nc2N1 (centres undefined) | 11.8% | -18.8% | 3.9% | -6.1% | 0.0% | 8.28µM*
COc1ccc(OC)c(-c2csc(NC(=O)Cc3ccc(F)cc3)n2)c1 | ? | -13.8% | -7.9% | 6.0% | 11.3% | -32.4%
Cc1cc(C)cc(NC(=O)C(OC(=O)c2cccs2)c2ccccc2)c1 (centres undefined) | 19.2% | ? | 5.1% | -13.9% | -4.7% | 20.8%
CCc1cccc(CC)c1NC(=O)CSc1nnc(CCC(=O)O)c(=O)[nH]1 | 29.3% | -35.7% | 0.3% | 0.2% | -15.7% | 141.0%
CC(=O)n1cc(N(C(=O)CCl)c2ccc(Cl)cc2)c2ccccc21 | 2.33µM* | 28.6% | -4.1% | 3.1% | 0.316µM* | ?
COc1cccc(NC(=O)Cn2c(=O)n(CCc3cccc(C)c3)c(=O)c3ccccc32)c1 | · | · | · | 1.6% | -5.3% | ·
Cc1cc(/C=N/NC(N)=S)c(O)c(/C=N/NC(N)=S)c1 | 0.465µM* | -34.3% | 0.5% | 8.9% | 5.4% | 11.7µM*
COc1ccc(/C=N/NC(=O)NC23CC4CC(CC(C4)C2)C3)c(OC)c1 | 8.28µM* | -13.1% | -6.4% | -5.8% | -2.1% | ?
CCCc1c(O)nc(SC2CC(=O)N(c3cc(OC)ccc3OC)C2=O)[nH]c1=O (centres undefined) | 14.6% | -19.6% | -1.9% | ? | -4.5% | -13.7%[5.75 µM]
CC(CCc1ccccc1)NC(=O)Cc1cccs1 (centres undefined) | 0.0% | -20.3% | 0.6% | -7.3% | 0.0% | 26.2%
Cc1cc(N/N=C/c2ccc(O)cc2O)c2ccccc2n1 | ? | -2.9% | -4.4% | 6.1% | 3.3% | -23.1%
Cc1cc(NC(=O)Cn2nnc3sc4c(c3c2=O)CCC(C(C)(C)C)C4)no1 (centres undefined) | 10.4µM* | -33.2% | -16.9% | 2.4% | 6.0% | 4.0%
Cc1ccc(NC(=O)COC(=O)C2=NN(c3ccccc3)C(=O)CC2)c(Br)c1 | 35.9% | 4.4% | -3.5% | 3.7% | -3.7% | 5.3%
O=C(N/N=C/c1cc(Br)c(O)c(Br)c1)c1cc2c(ccc3ccccc32)o1 | -17.1% | -56.5% | -21.0% | -8.0% | -3.6% | 13.1µM*
Cc1ccc(C(=O)Nc2ccc(N3CCN(C)CC3)cc2)c(Cl)c1 | 109.5% | 0.2% | 3.7% | -5.9% | 10.4% | 10.4µM*
O=C(CSCc1ccccc1)N1CCN(c2ccccc2)CC1 | 71.7% | -4.8% | 16.2% | ? | -9.0% | ?
CSCCC(NC(=O)c1ccccc1Cl)C(=O)NC1CCN(Cc2ccccc2)CC1 (centres undefined) | 50.3% | 4.4% | ? | -2.6% | 98.5% | -21.0%
Cc1ccc(S(=O)(=O)N(C(=O)c2ccncc2)c2ccc(OC(=O)c3ccncc3)c3ccccc23)cc1 | 10.4µM* | 114.4% | -15.2% | ? | 20µM* | 9.28µM*
c1cc2c3c(cccc3c1)C(N1CCCCC1)=N2 | ? | -17.0% | 0.5% | ? | 0.0% | 11.7µM*
CC(C)c1ccc(N2C(=O)CC(Sc3ncn[nH]3)C2=O)cc1 (centres undefined) | · | -21.3% | -35.4% | -9.8% | 0.562µM* | -3.9%
Nc1cc(C(F)(F)F)ccc1Nc1ccccc1 | 5.6% | ? | 2.1% | -14.2% | -7.3% | 0.0%
CC(=O)Oc1oc(-c2ccccc2)nc1C=Nc1ccccc1 | 28.7% | -26.0% | 2.2% | 1.9% | 17.8µM* | 53.5%
SMILES | Pf growth 48h | AmpC inh no detg | SARS PLP yeast | AmpC inh detg | Sm TGR inh | Pf growth 96h
Cc1cc(-c2nn3c(-c4ccccc4)nnc3s2)c2ccccc2n1 | ? | -13.2% | -7.6% | -0.9% | 4.1% | 26.3%
Cc1cccc(C(CC(=O)N2CCCC2)c2ccccc2)c1O (centres undefined) | -7.3% | 18.5% | -4.5% | -14.5% | 8.0% | -9.9%
CSc1ccccc1NC(=O)Cn1nc([N+](=O)[O-])c(Cl)c1C | 22.5% | -20.4% | 0.6% | -3.1% | -2.8% | 5.2%
COc1ccc(S(=O)(=O)N(C(C)=O)c2ccc(OC(C)=O)c3ccccc23)cc1[N+](=O)[O-] | 6.57µM* | 1.9% | -4.6% | -8.0% | -13.0% | -2.5%
CCOCCN1CCN(c2c(CC)c(C)nc3cc(-c4cc(OC)cc(OC)c4)nn23)CC1 | 1.47µM* | 333.9% | -34.4% | 0.6% | 6.9% | 9.1%
Cc1ccc(C(NC(=O)c2ccccc2)C(Cl)(Cl)Cl)cc1 (centres undefined) | 11.7µM* | -40.1% | 3.3% | -7.8% | -0.2% | ?
CCc1ccc(NC(=O)CN(c2ccc(Cl)cc2)S(=O)(=O)c2ccsc2C(=O)OC)cc1 | · | · | · | 7.2% | 31.6% | ·
COCCn1cc(C(=S)N2CCOCC2)c2ccccc21 | · | 1.5% | -3.7% | -5.2% | 1.0% | -7.7%
CCOc1ccc(NC(=O)C(=O)NCCCn2ccnc2)cc1 | 0.3% | 0.159µM* | -0.7% | -4.5% | -11.0% | 41.8%
CNc1oc(-c2ccc(F)cc2)nc1S(=O)(=O)c1ccccc1 | ? | -21.9% | -0.3% | -11.8% | -0.9% | 37.0%
COC(=O)c1cc(OC)c(OC)cc1NC(=O)c1ccc2c(c1)CCN2S(C)(=O)=O | · | · | · | -4.2% | -1.7% | ·
COc1ccc(NC(=O)CCc2nnc3ccc(N4CCN(c5cccc(OC)c5)CC4)nn23)cc1 | 11.7µM* | 70.1% | 1.6% | -5.3% | -5.9% | 0.329µM*
O=C(CCc1ccc(O)cc1)c1c(O)cc(O)cc1O | ? | -41.3% | 8.5% | -0.5% | 9.8% | ?
Cc1ccc2oc(=O)c3cc(C(=O)Nc4cccc(C#N)c4)sc3c2c1 | · | · | · | 16.0% | 2.0% | ·
